# An excerpt weighted towards active compounds, which were near 1.6% of everything screened.
# E-sel TNF inh: TNF alpha driven E-selectin expression inhibition. inhibition, % at 2 µM. 120,000 tested, 0.71% active. HUVEC TNFa-induced E-selectin immunofluorescence, high content;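 active = inhibition above the batch mean plus 3 SD, and confirmed as a hit on visual image review, cut at about 43% in these data; inconclusive = passes the inhibition cutoff but fails visual image review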;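 also: 0% = TNF-stimulated DMSO wells and 100% = unstimulated control wells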
# Insulin prom inh: TRM-6 insulin promoter activity inhibition. inhibition, % at 2 µM. 130,000 tested, 0.9% active. TRM-6 cells (human fetal islet line), insulin promoter-eGFP reporter, imaging; reporter expression induced with tamoxifen. AID 1273;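 active = inhibition above the mean plus 3 SD, with well images judged a real hit on visual review, cut at about 60% in these data, passing the limit was not always enough; inconclusive = inhibition over the cutoff but images rejected on review; inactive = inhibition not above the cutoff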
# TNFa cytotox: HUVEC cytotoxicity counter-screen, TNF alpha stimulated; cell count reduction, % at 2 µM; 93,000 tested, 0.17% active; AID 848; HUVEC TNFalpha-stimulated, Hoechst cell count, imaging;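 active = cell count reduction exceeding the screen mean by over 5 SD, scaled to untreated wells per plate, cut at about 78% in these data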;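 also: cells counted after 24 h of TNF alpha exposure following the 1 h pretreatment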
# VCAM1 TNFa inh: reduces TNF alpha induced VCAM1 expression in HUVEC. 95,000 tested, 0.48% active. HUVEC TNFa-induced VCAM-1 immunofluorescence, high-content imaging. inhibition, % at 2 µM;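 active = inhibition above the batch mean plus 3 SD, with images confirmed as a hit by eye, cut at about 37% in these data; inconclusive = inhibition above that limit but hit not confirmed in images; inactive = inhibition not above that limit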;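 also: 0% = TNF-stimulated DMSO wells and 100% = unstimulated control wells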
# F-actin modifier: alters cytoskeleton assembly in HUVEC cells; AID 836; 91,000 tested, 0.18% active; inhibition, % at 2 µM; HUVEC TNFa F-actin phalloidin imaging, high content;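 active = inhibition above the batch mean plus 3 SD and confirmed as a hit by visual image inspection, cut at about 30% in these data, passing the limit was not always enough; inconclusive = above the inhibition threshold but rejected on visual inspection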
# Phagocytosis inh: blocks phagocytosis by macrophages | J774A.1 macrophage IgG-bead phagocytosis, imaging | 110,000 tested, 0.07% active | inhibition, % at 5 µM;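 active = inhibition above the mean of the plate negative controls plus 5 SD, cut at about 13% in these data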;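 also: phagocytic index as fraction of beads internalized from green versus red external bead signal; plate controls were DMSO negative control for no effect and cytochalasin-D positive control for full effect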
# * hit, by the source's call; i = inactive; ? = inconclusive; / = not tested or not shown.
SMILES,E-sel TNF inh,Insulin prom inh,TNFa cytotox,VCAM1 TNFa inh,F-actin modifier,Phagocytosis inh
CCOC(=O)c1cnc(-c2ccccc2)nc1N,10.2,95.3*,-26.0,-28.2,-9.6,0.3
O=C(O)Cc1ccc(NC(=O)C2CC=CCC2C(=O)O)cc1 (centres undefined),10.2,25.8,56.8,54.7*,-15.2,-0.6
CCCNC(=O)c1c(NC(=O)C2COc3ccccc3O2)sc2c1CCCC2 (centres undefined),-22.3,-52.4,/,16.7,7.0,/
CCn1c(SCC(=O)N2CCOCC2)nc2c(c1=O)SC(C)C2 (centres undefined),6.0,46.7,27.7,-13.5,-22.6,/
CCNc1nc(SCCOc2ccc(Br)cc2)nc(N(C)C)n1,43.1,/,/,/,/,/
CCOc1ccnc(OCC)c1Br,11.2,78.6*,/,/,/,0.2
CC(=O)N1CCC(N(CCN2CCOCC2)C(=S)Nc2c(C)cccc2C)CC1,-4.1,11.1,/,/,/,-7.0
CCOC(=O)c1cc2c(=O)n3ccccc3nc2n(Cc2ccco2)c1=NC(=O)c1ccc(OC)cc1,/,-53.3,/,/,/,/
CCCOc1ccccc1C1CC(=O)Nc2cc3c(cc21)OCCO3 (centres undefined),-20.4,-72.5,61.6,51.0*,-21.9,/
CCN(CC)C(=O)CN(c1ccc(Cl)cc1)S(=O)(=O)c1ccccc1,-11.9,11.1,100.0*,?,?,-1.9
COc1ccccc1CNC(=O)C1CCN(S(=O)(=O)c2ccc3c(c2)OCCCO3)CC1,/,/,/,/,/,-2.0
Cc1ccc(NCCc2ccc(C)nc2)cc1,7.4,75.0*,-17.7,-0.6,6.1,-0.4
Cc1cc(C)cc(COn2ccnc2)c1,-5.6,67.9*,-28.6,16.1,-21.0,0.1
O=C(COc1ccccc1)NC1CCS(=O)(=O)C1 (centres undefined),/,27.8,/,/,/,/
COc1cc2c(cc1OC)C(C)N(C(=O)c1cc3ccccc3o1)CC2 (centres undefined),-24.8,-36.4,-45.1,-2.3,/,/
Cc1ccc(S(=O)(=O)c2c(C)nn(C(C)(C)C)c2OC(=O)C2CCCC2)cc1,/,81.8*,-10.8,-7.6,19.2,0.8
COc1ccc(Br)cc1C(=O)Nc1ccc(C(=O)O)cc1,/,-341.2,/,/,/,/
Cc1ccccc1OCC(=O)Nc1ccccc1N1CCC(C)CC1,/,-17.6,/,/,/,/
O=C(/C=C/c1ccc(Cl)cc1)NCc1ccco1,46.0,-26.9,/,/,/,/
O=C1CCCC/C1=C\Nc1ccc(O)cc1,-3.8,-40.9,-4.9,-11.3,6.8,2.2
CC1(C)Cc2c(sc3ncn4nnnc4c23)CO1,/,/,/,/,/,-0.5
Cc1cccc(N(C(=O)c2ccc(CN3CCOCC3)o2)C(C(=O)NC(C)(C)C)c2ccc(F)cc2)c1 (centres undefined),2.0,-266.7,1.5,41.4,-10.4,/
CCc1cccc(C)c1NC(=O)CCCSc1nc2ccccc2s1,0.7,-100.0,/,/,/,-2.0
COc1cc(C(C(=O)NCc2ccccc2)N(Cc2ccco2)C(=O)c2cnccn2)cc(OC)c1OC (centres undefined),-41.4,4.3,/,/,/,/
COC(=O)N1[C@H](C)C=C[C@]1(Cc1ccccc1)C(=O)O,96.2*,-5.0,/,/,/,/
SMILES,E-sel TNF inh,Insulin prom inh,TNFa cytotox,VCAM1 TNFa inh,F-actin modifier,Phagocytosis inh
COc1ccc(Br)cc1/C=C/C(=O)Nc1ccc2ccccc2c1,/,16.7,/,/,/,-4.2
Cc1nnc(SCC(=O)c2ccccc2)n1Cc1ccccc1,16.6,/,/,/,/,-3.6
O=C(COC(=O)C1c2ccccc2Oc2ccccc21)NC1CCS(=O)(=O)C1 (centres undefined),/,-8.3,-18.1,9.4,72.5*,/
Cc1cc(C)c(-c2c(O)c3cnn(-c4ccccc4)c3[nH]c2=O)c(C)c1,3.5,66.7*,/,/,/,-5.7
NNC(=O)c1cc2c(N3CCC(Cc4ccccc4)CC3)ncnc2s1,-55.7,-33.3,/,/,/,/
COC(=O)[C@@]1(Cc2ccc(F)cc2)[C@H]2c3cc(C(=O)N(C)C)n(Cc4nc5ccccc5[nH]4)c3C[C@H]2CN1C(=O)c1ccccc1,22.0,31.8,/,/,/,/
COc1ccc(CN2C3CCCC2CC(NC(=O)Nc2ccccc2)C3)cc1 (centres undefined),24.8,81.2*,-30.6,14.7,-16.1,/
CCCCN(CCCC)S(=O)(=O)c1ccc(NC(=O)c2cccs2)cc1,84.7*,48.6,2.4,2.5,15.3,0.1
COc1ccc(S(=O)(=O)Nc2nc3n(n2)C(c2ccc(Cl)cc2)CC(=O)N3)cc1 (centres undefined),-1.7,-4.9,2.0,39.1*,/,-0.3
COC(=O)c1ccc(-n2c(C)nc(=O)c(-c3ccccc3)c2C)cc1,-6.3,71.8*,-9.9,14.0,-30.4,-0.7
Cc1ccc(S(=O)(=O)CCC(=O)OCC(=O)NCc2ccc(Cl)cc2)cc1,/,-8.3,/,/,/,/
Cc1cc(C)c2oc(C(=O)Nc3ccc(S(=O)(=O)N4CCCC(C)C4)cc3)cc(=O)c2c1 (centres undefined),/,-23.3,/,/,/,-2.5
Cc1ccc(-c2cn3c(n2)SCC3)cc1,15.3,52.9,/,/,/,/
O=C(NCc1ccc2c(c1)OCO2)C1(S(=O)(=O)c2ccccc2)CC1,5.0,93.3*,-1.2,6.8,-5.2,/
Cc1nc2c([nH]c3ccc(Br)cc32)s1,20.9,95.0*,-18.2,17.1,3.4,-0.9
CN(Cc1ccccc1)C(=O)c1ccccc1NC(=O)c1ccccc1,-44.0,/,-6.9,1.0,51.3*,-0.7
Cc1ccc(Cl)c(NC(=O)COC(=O)c2ccccc2C(=O)c2ccc(Cl)c([N+](=O)[O-])c2)c1Cl,98.2*,-53.3,/,/,/,0.2
Cc1ccc(-c2noc(CSc3ccccc3)n2)cc1,-4.0,57.1,-8.0,15.6,-0.6,0.3
CCc1ccc(-n2c(=O)c3ccccc3n(CC(=O)NCc3ccco3)c2=O)cc1,7.2,-78.4,/,/,/,/
O=C(COC(=O)c1ccc(Cl)nc1)Nc1ccc2c(c1)OCO2,10.2,-21.4,/,/,/,/
Cc1cccc(C)c1NC(=O)CSc1ncnc2nc[nH]c12,/,-18.2,-5.2,-2.9,8.2,-1.0
COC(=O)COc1ccc(=O)n(-c2ccccc2)n1,-3.9,10.0,98.9*,/,?,-0.5
CCCCCCn1c(CN2CCN(CCO)CC2)nc2c1c(=O)n(C)c(=O)n2C,-2.3,100.0*,/,/,/,-1.8
Cc1cccc2sc(NNC(=O)c3ccc(S(=O)(=O)N4CCc5ccccc5C4)cc3)nc12,18.8,70.7*,/,/,/,/
O=C(OCC(=O)N1CCCc2ccccc21)c1cnc(Cl)c(Cl)c1,/,/,/,/,/,-2.2
CC1CN(Cc2nc3c(c(=O)n(C)c(=O)n3C)n2CCc2ccccc2)CC(C)O1 (centres undefined),-6.8,75.7*,3.1,19.5,-10.1,/
O=C(COC(=O)c1cc([N+](=O)[O-])ccc1NCCO)c1ccccc1,/,11.8,/,/,/,-1.3
CCCn1c(=NC(=O)c2ccco2)c(C(=O)OCC)cc2c(=O)n3ccccc3nc21,57.9*,-8.6,13.4,-9.4,-7.1,-0.2
O=C1CC(Sc2nnc(-c3ccccc3O)o2)C(=O)N1c1ccccc1 (centres undefined),70.4*,/,/,/,/,-0.6
